PubChem BioAssay AID2315 (National Center for Advancing Translational Sciences (NCATS), 2010)
Hit rate of the full screen: of about 290,000 compounds, about 27,000 (9.3%) were called active. This excerpt belongs to a sample that is enriched for actives. Unmarked numbers belong to inactive results. No stated cut-off is given here; in the data, active means inhibition mostly above about 28% (no sharp cut-off); inactive means mostly below about 43%.

assay: A qHTS for Small Molecule Inhibitors of Shiga Toxin; conditions: Vero cells, Shiga toxin protein synthesis inhibition reporter; at 38.7 µM, stronger effect = higher value; further: 0% is about no effect

For `COc1ccc(/C=C/C(=O)Nc2ccc(C34CC5CC(CC(O)(C5)C3)C4)cc2)cc1OC`, the inhibition was 90.8% (active).
For `COc1ccc(/C=C/C(=O)Nc2cccnc2)cc1OC`, the inhibition was 51.8% (active).
With `COc1cccc2[nH]c(C(=O)NCCc3ccccc3)cc12` the inhibition was 67.7% (active).
With `CCCc1cc(C(=O)Nc2ccc(Cl)cn2)cs1` the inhibition was 57.6% (active).
For `O=C(Nc1ccc(Cl)cn1)Nc1cccs1`, the inhibition was 65.7% (active).
For `COC(=O)c1ccc(Sc2ccc(F)cc2)c(N)c1`, the inhibition was 64.7% (active).

Compared with `COc1ccc(C(=O)CCC(=O)Nc2cccnc2)c(OC)c1`, `COc1cccc(C(=O)Nc2cccnc2)c1OC` is higher in inhibition: -20.3% for the first, 2.65% for the second.

Compared with `COc1ccc(/C=C/C(=O)N2CCCC2)cc1OC`, `COc1ccc(/C=C/C(=O)Nc2ccc(C)cc2)cc1S(=O)(=O)N1CCOCC1` is higher in inhibition: 3.99% for the first, 20.7% for the second.

Compared with `CN(CC(=O)NCc1ccc(Cl)cc1)S(=O)(=O)c1cccs1`, `O=C(Nc1cccc([N+](=O)[O-])c1)Nc1ccc(Cl)cn1` is lower in inhibition: 45.6% for the first, 0.898% for the second.

Going from `COc1ccc(NC(=O)CN2C(=O)COc3ccc(S(=O)(=O)N4CCOCC4)cc32)cc1` to `COc1ccc(-c2n[nH]c3c2CN(C(=O)c2ccc(F)cc2)CC3)cc1`, the inhibition falls from -3.8% to -7.56%.

Compared with `COc1ccc(CCNC(=O)c2ccccc2OCc2ccccc2)cc1`, `COc1ccc(CCNC(=O)c2ccccc2-c2ccccc2C(=O)O)cc1OC` is lower in inhibition: 14.7% for the first, -1.45% for the second.

First: Cc1cc(C)cc(N(CC(=O)NC2CCCC2)C(=O)CCC(=O)Nc2nccs2)c1
Second: CC(=O)N1CCN(CC(=O)Nc2ccc(C)c(F)c2)CC1
The inhibition of the first is higher: 20.2% for the first, -1.77% for the second.

Compared with `COc1ccc([N+](=O)[O-])cc1N(CC(O)CN(CC(C)C)CC(C)C)S(=O)(=O)c1ccc(C)cc1` (configuration not stated), `COC(=O)c1ccc(C(=O)NC2CC(C)(C)Cc3c2cnn3-c2ccc(F)cc2)nc1` (configuration not stated) is higher in inhibition: 12.3% for the first, 19.8% for the second.

Compared with `O=c1[nH]cnc(O)c1C(c1ccc(F)cc1)c1c(O)nc[nH]c1=O`, `COC(=O)c1nc(NC(=O)c2ccc(F)cc2)n[nH]1` is lower in inhibition: 8.92% for the first, 0.673% for the second.

First: CCCc1cc(C(=O)Nc2ccc(C(=O)OC)cc2)cs1
Second: COC(=O)c1ccc(C(=O)OC)c(NC(=S)N2CCN(c3ccc(F)cc3)CC2)c1
The inhibition of the first is higher: 28.2% for the first, -8.17% for the second.

First: CCCCC(CC)C(=O)Nc1ccc(Cl)cn1 (configuration not stated)
Second: COc1c(Cl)cc(C(=O)Nc2ccc(Cl)cn2)cc1Cl
The inhibition of the first is lower: 6.98% for the first, 8.12% for the second.

Work on `C[C@H](NC(=O)c1nc[nH]c1C(=O)NCC(=O)OC(C)(C)C)c1ccccc1` yielded an inhibition of -2.69%.
